# Results reported in PubChem BioAssay AID504834 (National Center for Advancing Translational Sciences (NCATS), 2011).
# About 22,000 (6.9%) of roughly 320,000 compounds were called active. About 27% were inconclusive and are not listed. The call rests on the fitted dose curve; in most records, active means well fitted inhibition curve with a large enough effect; inconclusive means small, poorly fitted or top-dose-only effect, or another doubt; inactive means no such curve, though single readings can be large or run the other way. Shown is part of a subset that was picked to be rich in actives.
# Experiment: Primary qHTS for delayed death inhibitors of the malarial parasite plastid, 96 hour incubation
# Conditions: P. falciparum luciferase reporter growth; series mostly up to 28.7 µM; activity change, negative = inhibition: at the top concentration
# Procedure, shortened: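 96 h incubation, 37 C, 5% CO2, of luciferase-reporter P. falciparum-infected RBCs (2% hematocrit, 0.05% parasitemia final) with test compounds; endpoint luminescence.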
# On the % scale 0 is the no-effect control and ±100 the full control effect; potency means the concentration at half of the fitted maximal effect.
SMILES,"activity change, negative = inhibition",Potency
Cc1csc(NC(=O)C2CCN(S(=O)(=O)c3ccccc3)CC2)n1,-10.6% (inactive),–
CN(CCc1ccccn1)C1CCCN(S(=O)(=O)c2ccccc2Cl)C1 (stereo not drawn),-0.441% (inactive),–
S=C(Nc1cccc(Cl)c1)Nc1ccc2c(c1)OCCO2,0% (inactive),–
CCCCN(C(=O)c1ccc(S(=O)(=O)N2CCOCC2)cc1)C1CCS(=O)(=O)C1 (stereo not drawn),22% (inactive),–
Cc1c(C(=O)N/N=C/c2ccccc2)[nH]c2c([N+](=O)[O-])cccc12,0% (inactive),–
O=S(=O)(c1cccs1)N1CCN(CCOc2ccccc2)CC1,9.87% (inactive),–
CCCCN1C(=O)/C(=C/C=C2/C=Cc3ccccc3N2CC)SC1=S,–,0.117 µM (active)
O=C(CSC1=Nc2ccccc2C2=NC(CC(=O)NCc3ccco3)C(=O)N12)NCc1ccco1 (stereo not drawn),–,1.85 µM (active)
O=c1[nH]c(NCCO)nnc1Cc1ccc(Cl)cc1,28.5% (inactive),–
CCn1c(=O)c([N+](=O)[O-])c(NCc2ccc3c(c2)OCO3)c2ccccc21,35.4% (inactive),–
Cc1cccc(C)c1NC(=O)CSc1ccc([N+](=O)[O-])cn1,-13.6% (inactive),–
Cn1c(NC(=O)c2ccccc2)nc2ccccc21,-49.6% (inactive),–
CC(C)(CNC(=O)CNC(=O)C1CCCCC1)N1CCOCC1,-41.7% (inactive),–
CCn1ccnc1CN(C)C(=O)c1cc(COc2ccc(Cl)cc2OC)on1,–,3.7 µM (active)
CC(C)C(=O)N1c2ccccc2NC2=C(C(=O)CCC2)C1c1ccc(N(C)C)cc1 (stereo not drawn),–,2.33 µM (active)
CN(CC1CCCN(CCc2cccc(C(F)(F)F)c2)C1)C(=O)c1ccc2nc[nH]c2c1 (stereo not drawn),15.5% (inactive),–
N/C(=N\OC(=O)N1c2ccccc2Sc2ccccc21)c1ccc(Br)cc1,–,10.4 µM (active)
CCOc1ccc(NC(=O)CN(C)C(=O)CCSc2ccc(F)cc2)cc1OCC,-18.2% (inactive),–
CCN(CC(=O)NCc1cccs1)C(=O)/C=C/c1ccc(C)cc1,-23.7% (inactive),–
OC(COc1ccc(F)cc1Cl)CN1CCc2ccccc2C1 (stereo not drawn),5.53% (inactive),–
CC1CCC(NC(=O)C2c3ccccc3C(=O)N2Cc2ccc3c(c2)OCO3)CC1 (stereo not drawn),56.1% (inactive),–
CC(C)=N/N=C1/NC(=O)C(Cc2ccccc2)S1 (stereo not drawn),252% (inactive),–
CCOC(=O)C1CCN(Cc2ccc(-c3ccccc3)cc2)CC1,-21.5% (inactive),–
CC(C)Oc1ccc(/C=N/NC(=O)c2nnn(-c3nonc3N)c2CN(C)C2CCCCC2)cc1,38.5% (inactive),–
O=C(COC(=O)Cc1ccc(F)cc1)Nc1cc(S(=O)(=O)N2CCOCC2)ccc1N1CCCC1,-12.5% (inactive),–
O=C(NCC1(N2CCCCC2)CCCCC1)c1ccc(NS(=O)(=O)c2ccc(F)cc2)cc1,–,10.4 µM (active)
Cc1cc(C(F)F)nn1CC(=O)NC1CCCCCC1,-19.5% (inactive),–
COc1ccc(C2=NS(=O)(=O)N(C)C(C(=O)N3CCCCC3)=C2)cc1,2.02% (inactive),–
